Results published in PubChem BioAssay (NCATS).
“And” between values parts separate entries of the source, which are not always exact repeats. Equal entries are not always repeated. Results filed as inconclusive are left out. The source made the active and inactive calls. Unless noted, calls come from the whole dose curve; as a rule, active = well fitted curve in the direction sought with a large enough effect; inconclusive = small, poorly fitted or top-dose-only effect, or another doubt; inactive = no such curve, though single readings can be large; an effect the other way counts as inactive or inconclusive.

Experiments:
[1] = Cell Viability - Hek293 (AID 427;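 active = compounds whose dose-response curve shows a full or clear partial loss of cell viability, called from curve shape rather than a numeric limit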;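 note: potency is the fitted concentration of half-maximal effect; cells exposed to compound for 40 hours at 37 °C before reading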); details: qHTS
Summary of the method: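 Luminescent ATP content (CellTiter-Glo, 20 min at room temperature) was measured after a 40 hr, 37 °C compound exposure of HEK293 cells. AC50 values came from Hill-equation fits of qHTS concentration-response data normalized to DMSO and 100 uM tamoxifen.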

[2] = Cell Viability - SK-N-SH (AID 435; calls by dose curve;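 note: potency is the fitted concentration of half-maximal effect; compound exposure lasted 40 h at 37 °C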); details: SK-N-SH neuroblastoma cell viability qHTS
Summary of the method: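 Human neuroblastoma line, 40 h exposure at 37 °C, ATP quantified via luciferase luminescence; DMSO and 100 uM tamoxifen define 0 and 100% inhibition for AC50 fitting.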

[3] = Cell Viability - SH-SY5Y (AID 544); details: SH-SY5Y neuroblastoma cell viability; viability change, negative = cytotoxic: at 92.2 µM (top of the series);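 note: cells exposed to compound for 40 hours; 0% = DMSO alone and -100% = 100 µM tamoxifen; nearly all actives have a fitted effect of over 55% in size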
Summary of the method: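 Luminescent ATP read-out (CellTiter-Glo) measures loss of viable SH-SY5Y neuroblastoma cells after 40 hr compound exposure at 37 °C. AC50 values derive from standard Hill modelling of qHTS concentration-response data.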

[4] = Cell Viability - LYMP1-003 - Assay at 40 hr (AID 964); details: LYMP1-003 lymphoblastoid viability; series mostly up to 92.2 µM; note: % is set by controls: 0 for no effect and ±100 for the full control effect; nearly all actives have a fitted effect of over 60% in size
Summary of the method: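 Cells were seeded at 2500 per well and incubated 5 hr at 37 C. Compounds were added across a concentration series and left 40 hr at 37 C. CellTiter-Glo was added for 30 min at room temperature before luminescence reading.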

[5] = Cell Viability - LYMP2-004 (AID 966); details: LYMP2-004 lymphoblastoid cell viability, qHTS; series mostly up to 92.2 µM;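 note: plate controls were DMSO only for no effect and tetraoctylammonium bromide control for full effect; nearly all actives have a fitted effect of over 65% in size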
Summary of the method: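 Cells seeded 2500/well, rested 5 hr at 37 C, dosed across a concentration series, incubated 24 hr at 37 C, then CellTiter-Glo added for 30 min at room temperature and luminescence read. Hill fitting gave AC50.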

[6] = Cell Viability - LYMP2-005 (AID 967); details: LYMP2-005 lymphoblastoid cell viability; series mostly up to 92.2 µM;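 note: plate controls were DMSO only for no effect and 92 µM tetraoctylammonium bromide control for full effect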
Summary of the method: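 Luciferase-based ATP quantitation served as the viability measure in human lymphoblastoid LYMP2-005 cells exposed to test compounds for 24 h at 37 C in complete culture medium. Potency (AC50) was obtained by fitting concentration-response curves with the Hill equation.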

[7] = Cell Viability - LYMP2-015 (AID 971); details: LYMP2-015 lymphoblastoid cell viability; series mostly up to 92.2 µM;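 note: 0% = DMSO only and full effect = 92 µM tetraoctylammonium bromide; nearly all actives have a fitted effect of over 55% in size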
Summary of the method: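 Luminescent ATP read-out (CellTiter-Glo) served as the viability measure after lymphoblastoid cells were exposed to compounds for 24 hours at 37 C. Concentration-response data were fitted with the Hill equation to give AC50.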

[8] = Cell Viability - LYMP2-021 (AID 974); details: LYMP2-021 lymphoblastoid cells viability; series mostly up to 92.2 µM;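 note: compound exposure lasts 24 hours at 37 °C; % is set by controls: 0 for no effect and ±100 for the full control effect; nearly all actives have a fitted effect of over 55% in size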
Summary of the method: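 Plate 2500 lymphoblastoid cells per well and incubate 5 hr at 37 C. Add compounds over a concentration range and incubate 24 hr at 37 C. Add CellTiter-Glo, wait 30 min at room temperature, read luminescence.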

[9] = Cell Viability - LYMP2-006 (AID 978); details: LYMP2-006 lymphoblastoid cell viability, qHTS; series mostly up to 92.2 µM; note: % is set by controls: 0 for no effect and ±100 for the full control effect; nearly all actives have a fitted effect of over 60% in size
Summary of the method: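 In this cytotoxicity screen, the human lymphoblastoid line grew in complete medium with test compounds for 24 hr at 37 C. Cellular ATP served as the viability signal.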

[10] = Cell Viability - LYMP2-010 (AID 981); details: LYMP2-010 lymphoblastoid cell viability, qHTS; series mostly up to 92.2 µM; note: % is set by controls: 0 for no effect and ±100 for the full control effect; nearly all actives have a fitted effect of over 55% in size
Summary of the method: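 Luminescent ATP signal (CellTiter-Glo) served as the viability read-out. Cells of the human lymphoblastoid line were treated with compound over a concentration range for 24 hours at 37 C, and AC50 values came from Hill-equation modeling.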

[11] = Cell Viability - LYMP2-012 (AID 982); details: LYMP2-012 lymphoblastoid cell viability qHTS; series mostly up to 92.2 µM
[12] = Cell Viability - LYMP2-022 (AID 987); details: LYMP2-022 lymphoblastoid cell viability; series mostly up to 92.2 µM
Summary of the method: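 qHTS: human lymphoblastoid cells 2500/well; 5 hr 37 C; cpd added; 24 hr 37 C; CellTiter-Glo, 30 min RT; luminescence. AC50 via Hill fit; tetraoctylammonium bromide positive ctrl.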

[13] = Cell Viability - LYMP2-024 (AID 988); details: LYMP2-024 lymphoblastoid cell viability; series mostly up to 92.2 µM;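 note: plate controls were DMSO only for no effect and 92 µM tetraoctylammonium bromide for full effect; nearly all actives have a fitted effect of over 60% in size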
Summary of the method: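 Steps: seed 2500 cells/well, 5 hr 37 C; add compound, 24 hr 37 C; add CellTiter-Glo, 30 min room temperature; read luminescence. AC50 derived by Hill modelling of concentration-dependent ATP loss.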

[14] = biological target: Thyroid hormone receptor beta (Homo sapiens) (UniProt P10828); experiment: qHTS assay for small molecule antagonists of thyroid hormone receptor beta signaling (AID 588547; active = well fitted inhibition curve with a large enough effect in the signal ratio, with a control signal flat, not every such curve was filed as active; the % refers to the signal ratio;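 note: cells stimulated with 0.4 nM T3 agonist during compound exposure; % is set by controls: 0 for no effect and ±100 for the full control effect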); details: TR-UAS-bla HEK293, beta-lactamase ratio, antagonist mode, 18 h
Sequence of Thyroid hormone receptor beta (Homo sapiens) (P10828 whole entry, looked up): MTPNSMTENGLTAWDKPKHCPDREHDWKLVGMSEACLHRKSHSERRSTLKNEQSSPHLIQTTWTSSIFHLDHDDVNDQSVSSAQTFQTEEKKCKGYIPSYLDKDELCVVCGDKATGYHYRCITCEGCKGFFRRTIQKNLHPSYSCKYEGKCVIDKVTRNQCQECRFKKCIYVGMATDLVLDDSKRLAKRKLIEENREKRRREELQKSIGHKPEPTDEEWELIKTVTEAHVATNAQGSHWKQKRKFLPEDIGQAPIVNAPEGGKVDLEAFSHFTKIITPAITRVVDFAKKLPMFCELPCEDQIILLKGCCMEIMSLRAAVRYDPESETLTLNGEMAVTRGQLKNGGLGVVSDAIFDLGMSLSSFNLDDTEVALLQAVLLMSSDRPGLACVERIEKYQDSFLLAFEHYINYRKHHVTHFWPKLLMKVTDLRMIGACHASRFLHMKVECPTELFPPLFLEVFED
Summary of the method: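 Inhibition of T3-driven (0.4nM final) beta-lactamase reporter activity was measured over 0.59 nM to 92 uM compound after 18 h at 37 C. The cells were GripTite HEK293 TR-UAS-bla in charcoal/dextran-stripped serum, with CCF4 ratio read-out and IC50 from Hill fits.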

[15] = qHTS assay for small molecule activators of the p53 signaling pathway (AID 651743; active = well fitted activation curve with a large enough effect in the signal ratio, not every such curve was filed as active; the % refers to the signal ratio; note: % of control where 0% means no effect); details: HCT-116 p53RE-bla, beta-lactamase FRET ratio, 16 h; activation: hits give high values
Summary of the method: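 Read-out is fluorescence intensity from the LiveBLAzer B/G FRET substrate, added for 2 hours at room temperature after HCT-116 p53RE-bla cells had been incubated with compounds for 16 hours at 37 C.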

[16] = qHTS assay for small molecule disruptors of the mitochondrial membrane potential - 5 hr assay (AID 651755; calls by dose curve; note: nearly all actives have a fitted effect of over 40% in size; note: potency is the fitted concentration of half-maximal effect); details: JC-1-type ratio dye; series mostly up to 92.2 µM
Summary of the method: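 HepG2, 2,000 cells/well, overnight attach; cpd or DMSO 5 hr, 37C/5% CO2; Mito-MPS 30 min 37C; fluor 490/535 + 540/590 nm.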

[17] = qHTS assay for small molecule antagonists of the retinoid-related orphan receptor gamma (ROR-gamma) signaling pathway - cell viability counter screen (AID 720652; active = well fitted curve in the direction sought with a large enough effect in the repeat runs; an effect the other way counts as inactive or inconclusive;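 note: compound exposure lasted 16 hr before ATP read; % is set by controls: 0 for no effect and ±100 for the full control effect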); details: RORgamma reporter cell line viability counter screen; series mostly up to 92.2 µM
Summary of the method: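 Luminescence from CellTiter-Glo after 30 min at room temperature reported cellular ATP as the cytotoxicity measure. Cells were the CHO reporter line with doxycycline-induced ROR-gamma expression, exposed to compound for 16 hr at 37 C.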

[18] = biological target: Nuclear receptor subfamily 1 group I member 2 (Rattus norvegicus) (UniProt Q9R1A7); experiment: qHTS assay for small molecule activators of the rat pregnane X receptor (rPXR) signaling pathway (AID 651751; call rule not given here; note: 0% is about no effect); details: rPXR reporter cells, luciferase (One-Glo), 24 h
Sequence of Nuclear receptor subfamily 1 group I member 2 (Rattus norvegicus) (Q9R1A7 whole entry, looked up): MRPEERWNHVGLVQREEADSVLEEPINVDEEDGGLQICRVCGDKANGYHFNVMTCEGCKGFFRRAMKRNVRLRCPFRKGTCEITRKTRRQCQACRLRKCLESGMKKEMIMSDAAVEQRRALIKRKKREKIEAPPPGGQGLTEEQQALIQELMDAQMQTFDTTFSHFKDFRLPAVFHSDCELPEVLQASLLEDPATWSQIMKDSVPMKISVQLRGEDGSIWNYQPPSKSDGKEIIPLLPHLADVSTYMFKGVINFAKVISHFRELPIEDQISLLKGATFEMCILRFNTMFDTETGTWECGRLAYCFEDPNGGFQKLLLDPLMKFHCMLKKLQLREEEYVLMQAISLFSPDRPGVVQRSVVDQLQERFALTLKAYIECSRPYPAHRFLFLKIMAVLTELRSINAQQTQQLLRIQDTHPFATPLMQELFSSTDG

[19] = Cell Viability - LYMP2-001 (AID 921); details: LYMP2-001 lymphoblastoid cell viability; series mostly up to 92.2 µM;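 note: 0% = DMSO only and full inhibition = tetraoctylammonium bromide control wells; nearly all actives have a fitted effect of over 70% in size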
Summary of the method: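 A lymphoblastoid cell line of human origin was treated with library compounds across a concentration series for 24 hours, and viable cell number was estimated from ATP-driven luciferase light output. Hill modeling gave AC50.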

[20] = qHTS assay for small molecule disruptors of the mitochondrial membrane potential - 1 hr assay (AID 651754; calls by dose curve; note: nearly all actives have a fitted effect of over 35% in size; note: potency is the fitted concentration of half-maximal effect); details: series mostly up to 92.2 µM
Summary of the method: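 HepG2, 2,000 cells/well, overnight attachment; cpd or DMSO 1 hr, 37C/5% CO2; Mito-MPS dye 30 min, 37C; fluorescence monomer (490/535) and aggregate (540/590).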

O=[N+]([O-])c1ccccc1Nc1ccccc1
inactive: Potency [1] > 92 µM | Potency [2] > 92 µM | Potency [3] | Potency [4] | Potency [5] | Potency [6] | Potency [7] | Potency [8] | Potency [9] | Potency [10] | Potency [11] | Potency [12] | Potency [13] | activity change % (negative = inhibition) [14] 8.34% | activation [15] -4.76% | Potency [16] | Potency [17] | max response [18] -3.61%

Cc1cc(=O)oc2cc(O)cc(O)c12
inactive: Potency [1] > 92 µM | Potency [2] > 92 µM | Potency [3] | Potency [19] | Potency [4] | Potency [5] | Potency [6] | Potency [7] | Potency [8] | Potency [9] | Potency [10] | Potency [11] | Potency [12] | Potency [13] | activation [15] 10.2% | Potency [17] | max response [18] -2.67%

c1ccc2ncccc2c1
inactive: Potency [1] > 92 µM | Potency [2] > 92 µM | Potency [3] | Potency [19] | Potency [4] | Potency [5] | Potency [6] | Potency [7] | Potency [8] | Potency [9] | Potency [10] | Potency [11] | Potency [12] | Potency [13] | activity change % (negative = inhibition) [14] 3.38% | activation [15] -4.75% | Potency [20] | Potency [16] | Potency [17] | max response [18] 5.68%

COc1ccc([N+](=O)[O-])cc1N
inactive: Potency [1] > 92 µM | Potency [2] > 92 µM | Potency [3] | Potency [19] | Potency [4] | Potency [7] | Potency [8] | Potency [9] | Potency [10] | Potency [11] | Potency [12] | Potency [13] | activity change % (negative = inhibition) [14] -27.9% | activation [15] -2.91% and -2.52% | Potency [20] | Potency [16] | Potency [17]

COc1ccc(C(=O)Nc2ccccc2)cc1[N+](=O)[O-]
inactive: Potency [1] > 92 µM | Potency [2] > 92 µM | Potency [19] | Potency [4] | Potency [5] | Potency [6] | Potency [7] | Potency [8] | Potency [9] | Potency [10] | Potency [11] | Potency [13] | activity change % (negative = inhibition) [14] 2.48% | activation [15] -6.78% | Potency [17]
active: Potency [20] 33.5 µM | Potency [16] 37.6 µM

OC1CCCCC1
inactive: Potency [1] > 92 µM | Potency [2] > 92 µM | Potency [3] | Potency [19] | Potency [4] | Potency [5] | Potency [6] | Potency [7] | Potency [8] | Potency [9] | Potency [10] | Potency [11] | Potency [12] | Potency [13] | activity change % (negative = inhibition) [14] 4.86% | activation [15] -2.93% | Potency [17] | max response [18] 1.53%
